To fix the notation:
T1: RBFOX1 RRM (Homo sapiens, UniProt Q9NWB1 109-208)
T1 sequence: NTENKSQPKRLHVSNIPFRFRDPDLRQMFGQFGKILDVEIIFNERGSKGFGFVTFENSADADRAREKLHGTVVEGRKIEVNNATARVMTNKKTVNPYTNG

B1: UCAGGUC (DNA:RNA)
RNA: GGGAGACCGGAAUUCAGAUUGUCCUCAGGUCUUAAAUCCCGUCGUAGCCACCA
DNA 1: CAATCTGAATTCCGGTCTCCC
DNA 2: TGGTGGCTACGACGGGATT
B2: GGAAAAU (DNA:RNA)
RNA: B1 RNA with U25G, C26G, G28A, G29A, U30A, C31U
DNA 1: CAATCTGAATTCCGGTCTCCC
DNA 2: TGGTGGCTACGACGGGATT
B3: CUAUCGG (DNA:RNA)
RNA: B1 RNA with U25C, C26U, G28U, G29C, U30G, C31G
DNA 1: CAATCTGAATTCCGGTCTCCC
DNA 2: TGGTGGCTACGACGGGATT
B4: CAUAACG (DNA:RNA)
RNA: GGGAGACCGGAAUUCAGAUUGUCCCAUAACGUUAAAUCCCGUCGUAGCCACCA
DNA 1: CAATCTGAATTCCGGTCTCCC
DNA 2: TGGTGGCTACGACGGGATT
B5: UGUGGGC (DNA:RNA)
RNA: B1 RNA with C26G, A27U, U30G
DNA 1: CAATCTGAATTCCGGTCTCCC
DNA 2: TGGTGGCTACGACGGGATT
B6: UGGGCUG (DNA:RNA)
RNA: B1 RNA with C26G, A27G, G29C, C31G
DNA 1: CAATCTGAATTCCGGTCTCCC
DNA 2: TGGTGGCTACGACGGGATT
B7: UGGGGGC (DNA:RNA)
RNA: B1 RNA with C26G, A27G, U30G
DNA 1: CAATCTGAATTCCGGTCTCCC
DNA 2: TGGTGGCTACGACGGGATT
B8: CACUUGC (DNA:RNA)
RNA: B4 RNA with U27C, A28U, A29U, C30G, G31C
DNA 1: CAATCTGAATTCCGGTCTCCC
DNA 2: TGGTGGCTACGACGGGATT
B9: GGAUGCG (DNA:RNA)
RNA: B4 RNA with C25G, A26G, U27A, A28U, A29G
DNA 1: CAATCTGAATTCCGGTCTCCC
DNA 2: TGGTGGCTACGACGGGATT
B10: AUAUGCA (DNA:RNA)
RNA: B1 RNA with U25A, C26U, G28U, U30C, C31A
DNA 1: CAATCTGAATTCCGGTCTCCC
DNA 2: TGGTGGCTACGACGGGATT
B11: CCAUGCC (DNA:RNA)
RNA: B1 RNA with U25C, G28U, U30C
DNA 1: CAATCTGAATTCCGGTCTCCC
DNA 2: TGGTGGCTACGACGGGATT
B12: GCAUGCC (DNA:RNA)
RNA: B1 RNA with U25G, G28U, U30C
DNA 1: CAATCTGAATTCCGGTCTCCC
DNA 2: TGGTGGCTACGACGGGATT
B13: ACAUGCG (DNA:RNA)
RNA: B1 RNA with U25A, G28U, U30C, C31G
DNA 1: CAATCTGAATTCCGGTCTCCC
DNA 2: TGGTGGCTACGACGGGATT
B14: GUAUGCC (DNA:RNA)
RNA: B1 RNA with U25G, C26U, G28U, U30C
DNA 1: CAATCTGAATTCCGGTCTCCC
DNA 2: TGGTGGCTACGACGGGATT
B15: CGAUGCC (DNA:RNA)
RNA: B1 RNA with U25C, C26G, G28U, U30C
DNA 1: CAATCTGAATTCCGGTCTCCC
DNA 2: TGGTGGCTACGACGGGATT
B16: GGAUGCA (DNA:RNA)
RNA: B1 RNA with U25G, C26G, G28U, U30C, C31A
DNA 1: CAATCTGAATTCCGGTCTCCC
DNA 2: TGGTGGCTACGACGGGATT
B17: GGAUGCC (DNA:RNA)
RNA: B1 RNA with U25G, C26G, G28U, U30C
DNA 1: CAATCTGAATTCCGGTCTCCC
DNA 2: TGGTGGCTACGACGGGATT
B18: GUAUGCA (DNA:RNA)
RNA: B1 RNA with U25G, C26U, G28U, U30C, C31A
DNA 1: CAATCTGAATTCCGGTCTCCC
DNA 2: TGGTGGCTACGACGGGATT
B19: GCAUCCC (DNA:RNA)
RNA: B1 RNA with U25G, G28U, G29C, U30C
DNA 1: CAATCTGAATTCCGGTCTCCC
DNA 2: TGGTGGCTACGACGGGATT
B20: GCAUGCG (DNA:RNA)
RNA: B1 RNA with U25G, G28U, U30C, C31G
DNA 1: CAATCTGAATTCCGGTCTCCC
DNA 2: TGGTGGCTACGACGGGATT
B21: AGGAUUU (DNA:RNA)
RNA: B4 RNA with C25A, A26G, U27G, A29U, C30U, G31U
DNA 1: CAATCTGAATTCCGGTCTCCC
DNA 2: TGGTGGCTACGACGGGATT
B22: CUUUGGG (DNA:RNA)
RNA: B4 RNA with A26U, A28U, A29G, C30G
DNA 1: CAATCTGAATTCCGGTCTCCC
DNA 2: TGGTGGCTACGACGGGATT
B23: GAACCCA (DNA:RNA)
RNA: B4 RNA with C25G, U27A, A28C, A29C, G31A
DNA 1: CAATCTGAATTCCGGTCTCCC
DNA 2: TGGTGGCTACGACGGGATT
B24: UUAGAUC (DNA:RNA)
RNA: B1 RNA with C26U, G29A
DNA 1: CAATCTGAATTCCGGTCTCCC
DNA 2: TGGTGGCTACGACGGGATT
B25: GGCGUGC (DNA:RNA)
RNA: B1 RNA with U25G, C26G, A27C, G29U, U30G
DNA 1: CAATCTGAATTCCGGTCTCCC
DNA 2: TGGTGGCTACGACGGGATT
B26: CUCGUCC (DNA:RNA)
RNA: B4 RNA with A26U, U27C, A28G, A29U, G31C
DNA 1: CAATCTGAATTCCGGTCTCCC
DNA 2: TGGTGGCTACGACGGGATT
B27: CCAUCUC (DNA:RNA)
RNA: B1 RNA with U25C, G28U, G29C
DNA 1: CAATCTGAATTCCGGTCTCCC
DNA 2: TGGTGGCTACGACGGGATT
B28: GUCCGCA (DNA:RNA)
RNA: B4 RNA with C25G, A26U, U27C, A28C, A29G, G31A
DNA 1: CAATCTGAATTCCGGTCTCCC
DNA 2: TGGTGGCTACGACGGGATT
B29: GCAUCAG (DNA:RNA)
RNA: B1 RNA with U25G, G28U, G29C, U30A, C31G
DNA 1: CAATCTGAATTCCGGTCTCCC
DNA 2: TGGTGGCTACGACGGGATT
B30: GCAUGCA (DNA:RNA)
RNA: B1 RNA with U25G, G28U, U30C, C31A
DNA 1: CAATCTGAATTCCGGTCTCCC
DNA 2: TGGTGGCTACGACGGGATT
B31: CGCAUCG (DNA:RNA)
RNA: B4 RNA with A26G, U27C, A29U
DNA 1: CAATCTGAATTCCGGTCTCCC
DNA 2: TGGTGGCTACGACGGGATT
B32: GCAUUAA (DNA:RNA)
RNA: B1 RNA with U25G, G28U, G29U, U30A, C31A
DNA 1: CAATCTGAATTCCGGTCTCCC
DNA 2: TGGTGGCTACGACGGGATT
B33: GCAUCCG (DNA:RNA)
RNA: B4 RNA with C25G, A26C, U27A, A28U, A29C
DNA 1: CAATCTGAATTCCGGTCTCCC
DNA 2: TGGTGGCTACGACGGGATT

Residue numbers refer to the chain shown, from its start. The full ranking holds about 16,000 sequences; the median of “ka relative to ugcaugu” is about 0.0091, and the highest 2% start at about 0.032. Shown is part of a subset that was picked to be rich in the highest values.

The experiment has as its target T1, RBFOX1 RRM. Briefly: EMSA; HiTS-Eq, 1 nM pool, 10 min; buffer printed only for the single-RNA assays: 10 mM Tris pH 7.5, 150 mM NaCl, 3.4 mM EDTA, 0.001% NP-40, 30 C. The settings on record: tags: His6 N-terminal (pET28a); label: 5' 32P. In short, it runs like this: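 These values rest on relative association constants, computed from read-count changes of each RNA species versus the control reaction and normalised to the cognate motif. Reads came from free RNA recovered by 8% native PAGE after purified RbFox RRM (wild type or mutant) at increasing concentrations was equilibrated for 10 min in 50 µL with 1 nM of a 5′-radiolabelled pool with 7 randomized nucleotides and DNA-annealed flanks.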
On the technique in general: In EMSA bound probe runs differently from free probe, usually more slowly.
B1: the binding signal is 0.0155 KA relative to UGCAUGU.
B2: the binding signal is 0.00757 KA relative to UGCAUGU.
Under B3 stands 0.00622 KA relative to UGCAUGU; under B4, 0.00316 KA relative to UGCAUGU.
With B5, the binding signal was 0.0102 KA relative to UGCAUGU.
For B6, the binding signal was 0.039 KA relative to UGCAUGU.
As to B7, the binding signal is 0.014 KA relative to UGCAUGU.
Take B8: the binding signal is 0.00965 KA relative to UGCAUGU.
With B9, the binding signal is 0.0222 KA relative to UGCAUGU.
For B10 the value was 0.0145 KA relative to UGCAUGU; for B11, 0.00772 KA relative to UGCAUGU; for B12, 0.829 KA relative to UGCAUGU.
In the case of B13, the binding signal was 0.00768 KA relative to UGCAUGU.
For B14, the binding signal is 0.0139 KA relative to UGCAUGU.
Consider B15, for which the binding signal is 0.012 KA relative to UGCAUGU.
Under B16 stands 0.0274 KA relative to UGCAUGU; under B17, 0.0339 KA relative to UGCAUGU.
Under B18 stands 0.0319 KA relative to UGCAUGU; under B19, 0.0182 KA relative to UGCAUGU.
In the case of B20, the binding signal was 0.916 KA relative to UGCAUGU.
For B21 the value was 0.0177 KA relative to UGCAUGU; for B22, 0.00295 KA relative to UGCAUGU.
As to B23, the binding signal is 0.00229 KA relative to UGCAUGU.
Take B24: the binding signal is 0.0111 KA relative to UGCAUGU.
Regarding B25, the binding signal was 0.0292 KA relative to UGCAUGU.
Regarding B26, the binding signal is 0.00629 KA relative to UGCAUGU.
Take B27: the binding signal is 0.00486 KA relative to UGCAUGU.
With B28, the binding signal was 0.0155 KA relative to UGCAUGU.
For the molecule B29, the binding signal is 0.0121 KA relative to UGCAUGU.
For the molecule B30, the binding signal is 0.751 KA relative to UGCAUGU.
B31: the binding signal is 0.017 KA relative to UGCAUGU.
With B32, the binding signal was 0.00489 KA relative to UGCAUGU.
Under B33 stands 0.0325 KA relative to UGCAUGU.

For the origin of these results see paper PMC9911399, “Two distinct binding modes provide the RNA-binding protein RbFox with extraordinary sequence specificity”.
